# HCMV inh = qHTS Assay for inhibitors of the human cytomegalovirus (HCMV); HFF cells, HCMV-luciferase reporter, 72 h; active compounds read low; activity change, negative = inhibition, % at 57.5 µM; 410,000 compounds, 4.5% hits; in the data active = activity change below about -60%; inconclusive = no clear call, values can overlap the other calls; inactive = above about -39%
#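 Compounds were evaluated in HFFs infected with an HCMV luciferase reporter virus (MOI 1 PFU/cell). Luciferase in lysates collected 72 h post infection served as the replication measure.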
# LASV entry inh = qHTS for Inhibitors of binding or entry into cells for Lassa Virus; Lassa virus pseudotype entry inhibition, cell reporter; Potency, µM (titrated, usually from 37.9 µM), for inactives: at the top dose activity change, negative = inhibition, usual class: inhibitors; 300,000 compounds, 1.2% hits; calls by dose curve; tested in HEK293 cells; also: potency is read from the fitted curve at half-maximal effect; nearly all actives have a fitted effect of over 50% in size
# Vaccinia Venus = qHTS for Stage-Specific Inhibitors of Vaccinia Orthopoxvirus: Venus Reporter Primary qHTS. 330,000 compounds, 0.46% hits. AID 720580, 2013. Potency, µM (series often up to 36.5 µM), without a hit: at the highest dose activity change, negative = inhibition, actives largely listed as inhibitors. Vaccinia virus Venus reporter expression, fluorescence; calls by dose curve; tested in A549 cells; also: potency is read from the fitted curve at half-maximal effect; nearly all actives have a fitted effect of over 30% in size
# FMDV inh = High Throughput Screening for Foot and Mouth Disease Virus Antivirals; Potency, µM (highest dose often 57.9 µM), for the others: at the highest dose activity change, negative = inhibition, hits mostly inhibitors; 410,000 compounds, 1.2% hits; FMDV antiviral cell-based qHTS; calls by dose curve; tested in HEK293T cells; also: read-out not given here; potency is read from the fitted curve at half-maximal effect; nearly all actives have a fitted effect of over 45% in size
# Vaccinia mCherry = qHTS for Stage-Specific Inhibitors of Vaccinia Orthopoxvirus: mCherry Reporter Primary qHTS | Potency, µM (doses to about 36.5 µM), without a hit: top-dose activity change, negative = inhibition, most hits filed as inhibitors | 310,000 compounds, 0.63% hits | AID 720579, 2013 | Vaccinia virus mCherry reporter infection, fluorescence; calls by dose curve; tested in A549 cells; also: potency is read from the fitted curve at half-maximal effect; nearly all actives have a fitted effect of over 35% in size
# Marburg entry inh = qHTS for inhibitors of binding or entry into cells for Marburg Virus | 300,000 compounds, 1.8% hits | Marburg virus pseudotyped entry inhibition, cell reporter | AID 540276, 2011 | Potency, µM (top dose mostly 37.8 µM), for the others: at the highest dose activity change, negative = inhibition, actives largely listed as inhibitors; calls by dose curve; tested in HEK293 cells; also: potency is read from the fitted curve at half-maximal effect
# * hit, by the source's call; i = inactive; ? = inconclusive; . = no result given; [ ] = another dose, or the depositor's remark. Shown are actives, neighbours in structure and some others; about 6.5% of the full set was active somewhere. % is scaled to controls: 0 for no effect and ±100 for the full control effect.
SMILES,HCMV inh,LASV entry inh,Vaccinia Venus,FMDV inh,Vaccinia mCherry,Marburg entry inh
COc1ccc(C(=O)Cn2c(C(C)=O)nc3ccccc32)cc1,-64*,?,-21%,5%,i,?
CCOc1ccc(Nc2c(S(=O)(=O)c3ccc(Cl)cc3)cnc3ccc(OC)cc23)cc1,?,.,-20%,-19%,-26%,-1%[46.1 µM]
O=C(c1ccccc1F)N(Cc1cc2cc3c(cc2nc1N1CCOCC1)CCC3)CC1CCCO1 (centres undefined),.,.,-7%,16%,-15%,.
O=C(Nc1ccccc1)N1CC2(CCN(S(=O)(=O)c3ccccc3)CC2)C1,.,.,.,21%,.,.
Cc1nnc(Nc2ccccn2)c2ccccc12,-60*,4%,9%,20%,-8%,13%
COC(=O)/C(C)=C\CC12OC(C)(C)C3CC(C=C4C(=O)c5c(OC)c6c(c(CC=C(C)C)c5OC431)OC(C)(CCC=C(C)C)C=C6)C2=O (centres undefined),.,.,?,32µM*,13µM*,.
CCOC(=O)CCCc1cc[c]([Sb](=[O])([OH])[OH])cc1,.,.,-16%,.,-7%,.
COc1ccc(/C=N/NC(=O)c2ccoc2C)cc1COc1ccc(Cl)cc1,26,?,-38%,22µM*,?,?
O=C(NC(Nc1nc2ccc([N+](=O)[O-])cc2s1)(C(F)(F)F)C(F)(F)F)c1cccnc1,-102*,?,.,2.8µM*,.,?
CC1=C/C(=N\N=C2\NC(=O)C(CC(=O)Nc3ccccc3F)S2)CC(C)(C)C1 (centres undefined),-65*,-26%,-12%,-17%,-2%,1%[46.1 µM]
CCCC(=O)Nc1ccc(Cl)c(NC(=O)c2cccnc2)c1,-31,2%,-11%,.,i,-18%
CCCCCCN(C(=O)CCCCCN1C(=O)NC(c2ccccc2)C(C(=O)OCc2ccccc2)=C1C)C(C(=O)NCCCC)c1ccc(OCC(=O)OC)c(C(=O)OC)c1 (centres undefined),-98*,.,.,.,.,.
COc1ccc(NC(=O)Cc2coc3cc(C)c(C(C)C)cc23)cc1S(=O)(=O)N1CCOCC1,-67*,?,?,0%,?,?
NC(Cc1ccc(C(F)(F)F)cc1)c1csc(NC(=O)Nc2ccccc2)n1 (centres undefined),-28,.,10µM*,-24%,?,.
CC(=O)Nc1nonc1-c1nnc(SCC(=O)Nc2cc(C)cc(C)c2)n1C,2,7%[46.1 µM],-14%,-1%,-7%,?
Cc1cccc(CN2C(=O)N/C(=C/c3ccc(C)s3)C2=O)c1,2,3.2µM*,?,2%,.,?
COc1cccc2c1C(=O)c1c(O)c3c(c(O)c1C2=O)CC(O)(C(C)=O)CC3OC1CC(N(C)C)C(O)C(C)O1 (centres undefined),-98*,?,425%,1%,84%,?
COc1ccccc1CNS(=O)(=O)c1ccc(S(=O)(=O)NC2CC2)cc1,?,8%,-5%,-7%,-5%,-9%[46.1 µM]
O=C(Nc1ccc(Cl)cc1)c1ccc(OCC2CCCO2)cc1 (centres undefined),-25,?,-13%,7%,-23%,?
COC(C(=O)Nc1ccc(S(=O)(=O)Nc2cccc3ccccc23)cc1)c1ccccc1 (centres undefined),-88*,?,-13%,0%,i,-20%
Cc1ccc(C)n1C1C(=O)N(Cc2ccc(C(C)C)cc2)c2c(F)cccc21 (centres undefined),-19,.,.,.,.,.
O=C(Nc1ccc(C(=O)N2CCCc3ccccc32)cc1)c1cccs1,43,-27%[46.1 µM],-14%,-5%,i,11µM*
OC(C[n+]1c(Cl)ccc2ccccc21)c1ccccc1 (centres undefined),.,.,-8%,.,-9%,.
O=S1(=O)C=C(Sc2nnc(-c3ccccc3)o2)c2ccccc21,.,21µM*,.,10µM*,.,5.8µM*
COc1ccc(-c2c([C@H]3[C@H]4C=CC[C@@H](C)[C@@H]4C(=O)N3Cc3ccccc3)ccc3ccccc23)cc1OC,-84*,.,?,?,-26%,.
SMILES,HCMV inh,LASV entry inh,Vaccinia Venus,FMDV inh,Vaccinia mCherry,Marburg entry inh
CCOc1ccccc1CNC(=O)c1[nH]c2ccccc2c1Sc1ccccc1,-13,3%[46.1 µM],-15%,-24%,-8%,-12%[46.1 µM]
COc1ccc(N=C2SCC(=O)N2CCc2ccc(OC)c(OC)c2)cc1,-23,.,.,?,.,.
CCCCC(=NCCc1c(C)[nH]c2ccccc12)C1=C(O)CC(c2ccccc2)CC1=O (centres undefined),12,8.9µM*,-21%,-18%,-17%,?
CCOC1=CC(=O)N(CCC(=O)NCc2ccc(C)cc2)C1,2,.,.,.,.,.
FC(F)(F)C1CCC(c2nnc(C3CCCCN3)c(C3=NCCCC3)n2)NC1 (centres undefined),.,.,.,.,.,16%
COC(=O)C1CCCCN1Cc1ccc2c(c1)CN(C(=O)c1cc(C)nc3cc(F)ccc13)CCO2 (centres undefined),.,.,-2%,-23%,-8%,.
CCCc1nn2c(=O)cc(COC(=O)c3cccc(NC(=O)COc4ccc(F)cc4)c3)nc2s1,-4,15%[46.1 µM],-15%,-12%,-18%,.
COC(=O)[C@@H]1O[C@@H](c2c(OC)c(OC)c(C)c(OC)c2OC)[C@H](C)[C@@H](O)[C@@H]1C,.,.,.,.,.,6%[14.2 µM]
CC(C)OCCCn1c(=O)c2ccccc2n2c(-c3ccc(F)cc3)nnc12,-22,4%[46.1 µM],-18%,-1%,-16%,-16%[46.1 µM]
C=CCOC(=O)C(C(C)=O)[C@@H](NC(=O)OC)c1ccco1 (some centres undefined),.,.,.,.,.,19%[14.2 µM]
Oc1ccc(C[C@@H]2CNCCN2CC2CCCCC2)cc1,?,.,-19%,-12%,-19%,.
COc1ccccc1-c1c(C)nn2c(N3CCC(C)CC3)cc(C)nc12,-28,-11%[46.1 µM],-2%,25µM*,-5%,?
CN(C)CCCNc1ncnc2sc(-c3ccccc3)cc12,-6,.,.,-14%,.,.
Cc1sc2cc3c(c(C(=O)c4ccccc4)[n+]2c1C)-c1cccc2cccc-3c12,-100*,?,-6%,14µM*,-24%,4.5µM*
c1ccc(-c2cc(-c3nc4ccccc4[nH]3)c3ccccc3n2)cc1,-94*,?,?,?,?,?
COC(=O)c1cc(C(=O)N2CCN(c3cccc(Cl)c3)CC2)cc([N+](=O)[O-])c1,-68*,?,-23%,-24%,?,?
CC(=O)c1ccc2c(c1)N(Cc1ccccc1Cl)C(=O)C(C)S2 (centres undefined),-98*,.,-5%,-1%,33%,.
COc1ccc(Cc2nccc3cc(OC)c(OC)cc23)cc1OC,-77*,?,?,18µM*,?,?
CCCN1CNc2c(c(=O)[nH]c(=S)n2CCc2ccc(Cl)cc2Cl)C1,.,.,-26%,.,-3%,.
CN1C(=O)Cc2cc(S(=O)(=O)CCC(=O)Nc3ccc(Cl)c(C(F)(F)F)c3)ccc21,?,3%[46.1 µM],-17%,-14%,-37%,.
